The values below come from PubChem BioAssay AID624305 (National Center for Advancing Translational Sciences (NCATS), 2012).

The nature of this assay: qHTS assay for re-activators of p53 using a Luc reporter: Hit Validation. Note: nearly all actives have a fitted effect of over 75% in size. The method, boiled down: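 Hit confirmation with a 1:5 dilution series, at 37 deg C for 24 hrs, in H1299 cells co-expressing temperature-sensitive p53-A138V and p53-responsive luciferase. Nocodazole served as control; luminescence read after 10 min with detection reagent.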
Background: qHTS replaces the single test concentration by a dilution series.

Records with an inconclusive call do not appear. Where a call stands in place of a potency, no number is given. Activity calls are given as the source filed them. Calls come from the whole dose curve; as a rule, active = well fitted activation curve with a large enough effect; inconclusive = small, poorly fitted or top-dose-only effect; inactive = no such curve, though single readings can be large or run the other way.
Potency is the fitted concentration of half-maximal effect.

On to `CC(C)(C)c1ccc(NC(=O)COC(=O)c2ccc(NS(=O)(=O)c3ccc(F)c(F)c3)cc2)cc1`, for which the Potency entry was “inactive”.

With `C/C(Cn1nnc([N+](=O)[O-])n1)=N\NC(=O)c1ccc(C)cc1`, the Potency result is “inactive”.

As for `O=C1CCCC(O)=C1N=Nc1c(Cl)cc(Cl)cc1Cl`, the Potency result is “inactive”.

For `O=C(/C=C/Nc1ccccc1C(=O)O)c1cccs1`, the Potency result is “inactive”.

Consider `C=CCNC(=S)N/N=C(\C)c1ccccn1`, for which the Potency is 6.51 µM (active).

As to `CS(=O)(=O)N1CCC(C(=O)Nc2cc(Cl)c(Cl)cc2Cl)CC1`, the Potency entry is “inactive”.

With `CN(C(=O)CSc1nnc(-c2ccco2)o1)C1CCCCC1`, the Potency result is “inactive”.

Consider `CCc1cc(C(=O)c2ccc(C)cc2)c(NC(=O)CCl)s1`, for which the Potency result was “inactive”.

`Oc1ccc(N=Cc2c(O)ccc3ccccc23)cc1`: the Potency result is “inactive”.

As for `CC(=O)c1c(C)[nH]c(C(=O)OCC(=O)c2ccc(C)s2)c1C`, the Potency entry was “inactive”.

Turning to `N#Cc1nc(COc2ccccc2)oc1N1CCOCC1`, the Potency result is “inactive”.

As to `Cc1c(C(=O)OC2CCC(C)CC2)[nH]c2c1C(=O)CCC2` (centres undefined), the Potency is 1.16 µM (active).

With `Cc1ccc2nc(C(F)(F)F)c(C#N)c(N)c2c1`, the Potency entry was “inactive”.

Turning to `CC(=O)Nc1ccc(SCC(=O)c2cc(C)n(-c3ccccc3)c2C)cc1`, the Potency is 5.8 µM (active).

As to `Cc1occc1C(=O)NN=C1C2CC3CC(C2)CC1C3`, the Potency entry was “inactive”.

Regarding `O=C(NOCc1ccccc1)c1ccc(Cl)cc1`, the Potency is 1.84 µM (active).

Take `O=S(=O)(N/N=C/c1ccccc1OCc1ccc(Cl)cc1)c1ccccc1`: the Potency result was “inactive”.

On to `COc1ccccc1OCCn1nnc2ccccc21`, for which the Potency result was “inactive”.

On to `O=C(Nc1ccc(Cl)cc1)Nc1nnc(SCc2ccccc2)s1`, for which the Potency result is “inactive”.
